Unmarked numbers belong to inactive results. Calls of active or inactive are those of the source. The call rests on the fitted dose curve; in most records, active means well fitted curve in the direction sought with a large enough effect in the repeat runs; inconclusive means weak or mixed curves; inactive means flat fitted curve, though single readings scatter.
assay: qHTS assay to test for compound auto fluorescence at 460 nm (blue) in HepG2 cells (AID 720687); conditions: autofluorescence 405/460 nm, 1 h; series mostly up to 46 µM; fluorescence, % of fluorescent control: at the top concentration
Source text: U.S. Tox21 Program National Center for Advancing Translational Sciences [NCATS] NIH Chemical Genomics Center [NCGC] U.S. Environmental Protection Agency [EPA] National Institutes of Environmental Health Sciences [NIEHS] National Toxicology Program [NTP] U.S. Food and Drug Administration [FDA] Tox21 Assay Overview: Compound auto fluorescence often interferes with screening of the compound library against various biological targets and signaling pathways. Some of these compounds may have fluorophoric properties. Such properties may interfere with the assay outputs resulting in false positives and/or negatives. To decrease such complications and ensure the compound activities are relevant in terms of biological response, the Tox21 10K compound library was screened for auto fluorescence. From the fluorophores used as reporter signals in our screening assays, the auto fluorescence equivalencies of compounds against three fluorophores have been evaluated: Triamterene, Fluorescein and Rose Bengal sodium for blue, green and red fluorescence, respectively. The fluorescence intensities were measured using Excitation/Emission wavelengths at 405/460nm, 485/535nm and 540/590nm for blue, green and red labels, respectively. This assay includes the blue fluorescence data.
Tox21 Assay Protocol Summary: 2,000 HepG2 cells in 5 uL of culture medium (MEM containing 10% FBS) per well were dispensed into black wall/clear bottom 1536-well plates using a Multidrop Combi Dispenser (ThermoFisher Scientific, Waltham, MA). The assay plates were incubated overnight at 37 C to allow cell attachment to the well bottom, followed by the transfer of 23 nL compound or DMSO vehicle by a pintool work station (Kalypsys , San Diego, CA). After the assay plates were incubated for 1 hr at 37 C and 5% CO2, fluorescence intensities in the assay plates were measured by an Envision (PerkinElmer, Shelton, CT) plate reader using three labels for measuring blue, green and red fluorescence at […] 460, 535 and 590 nm respectively.
On the % scale 0 is the no-effect control and ±100 the full control effect.

Row | SMILES | fluorescence, % of fluorescent control | outcome
1 | CC(C)(C)C(=O)OCOC(=O)[C@@H]1N2C(=O)[C@@H](N=CN3CCCCCC3)[C@H]2SC1(C)C | -0.108% [at 18.6 µM] | –
2 | c1cnc2cc3c(cc2n1)[C@@H]1CNC[C@H]3C1 | -0.0404% | –
3 | S=C=Nc1ccc(N=C=S)cc1 | -0.0044% | –
4 | N[C@@H](C(=O)N[C@@H]1C(=O)N2C(C(=O)O)=C(Cl)CC[C@H]12)c1ccccc1 | 0.613% | –
5 | CCOC(=O)Cc1cccc(-c2cc(CCCCCCc3ccc(O[C@H]4O[C@H](COC(C)=O)[C@@H](OC(C)=O)[C@H](OC(C)=O)[C@@H]4OC(C)=O)c(-c4cccc(CC(=O)OCC)c4)c3)ccc2O[C@H]2O[C@H](COC(C)=O)[C@@H](OC(C)=O)[C@H](OC(C)=O)[C@@H]2OC(C)=O)c1 | 0.211% | –
6 | CC(C)C(=O)OCC(=O)[C@@]12O[C@H](C3CCCCC3)O[C@@H]1C[C@H]1[C@@H]3CCC4=CC(=O)C=C[C@]4(C)[C@H]3[C@@H](O)C[C@@]12C | -0.0937% | –
7 | CC(=O)O[C@H]1C(=O)[C@@]2(C)[C@H]([C@H](OC(=O)c3ccccc3)[C@]3(O)C[C@H](OC(=O)[C@H](O)[C@@H](NC(=O)c4ccccc4)c4ccccc4)C(C)=C1C3(C)C)[C@]1(OC(C)=O)CO[C@@H]1C[C@@H]2O | -0.0879% | –
8 | CC1(O)CCC(C(C)(C)O)CC1 (stereo not given) | 0.327% | –
9 | CCN(CC)CCC(=O)N1c2ccccc2Sc2ccc(C(F)(F)F)cc21 | 0.0892% | –
10 | O=C(COc1ccc(Cl)cc1)OCCNC12CC3CC(CC(C3)C1)C2 | 0.114% | –
11 | CN(C)CC/C=C1/c2ccccc2CSc2ccccc21 | 0.034% [at 18.6 µM] | –
12 | CC(C)N1CCN(c2ccc(OC[C@H]3CO[C@](Cn4cncn4)(c4ccc(Cl)cc4Cl)O3)cc2)CC1 | 0.0243% [at 18.6 µM] | –
13 | Nc1ncnc2c1ncn2CCOCP(=O)(O)O | -0.0963% | –
14 | CC(C)(CO)[C@@H](O)C(=O)NCCCC(=O)O | -0.0445% | –
15 | CC(C)(C)NC[C@H](O)COc1ccccc1C1CCCC1 | -0.0347% [at 18.6 µM] | –
16 | C=C1C(=O)O[C@H]2[C@H]1CC/C(C)=C\CC[C@@]1(C)O[C@@H]21 | -0.0521% | –
17 | C[C@H]1[C@@H](OC(=O)CCC(=O)O)O[C@@H]2OC3(C)CC[C@H]4[C@H](C)CC[C@@H]1[C@@]24OO3 | 0.0792% | –
18 | COC(=O)CCC[N+](C)(C)C | 0.0034% | –
19 | CO[C@@H]1[C@@H](O[C@@H]2O[C@H](C)[C@@H](O[C@H]3C[C@@](C)(O)[C@@H](OC(=O)CC(C)C)[C@H](C)O3)[C@H](N(C)C)[C@H]2O)[C@@H](CC=O)C[C@@H](C)C(=O)/C=C/C2OC2C[C@@H](C)OC(=O)C[C@H]1OC(C)=O (stereo not given in full) | 0.113% | –
20 | CCOC(=O)Oc1c(OC)cc(C(=O)O[C@@H]2C[C@@H]3CN4CCc5c([nH]c6cc(OC)ccc56)[C@H]4C[C@@H]3[C@H](C(=O)OC)[C@H]2OC)cc1OC | 3.95% [at 18.6 µM] | –

Row | SMILES | fluorescence, % of fluorescent control | outcome
21 | CO/N=C(\C(=O)N[C@@H]1C(=O)N2C(C(=O)O)=C(CSc3nnnn3C)CS[C@H]12)c1csc(N)n1 | -0.0201% | –
22 | CC1CCCC1 | 0.0352% [at 91.3 µM] | –
23 | CC1(C)S[C@@H]2[C@H](NC(=O)C3(N)CCCCC3)C(=O)N2[C@H]1C(=O)O | -0.009% | –
24 | O=P(O)(O)OC(Cn1cncn1)(Cn1cncn1)c1ccc(F)cc1F | 0.0119% | –
25 | CO[C@H]1C=CO[C@@]2(C)Oc3c(C)c(O)c4c(O)c(c(/C=N/N5CCN(C6CCCC6)CC5)c(O)c4c3C2=O)NC(=O)/C(C)=C\C=C[C@H](C)[C@H](O)[C@@H](C)[C@@H](O)[C@@H](C)[C@H](OC(C)=O)[C@@H]1C | -0.352% | –
26 | O=C(O)c1cc2ccccc2c(Cc2c(O)c(C(=O)O)cc3ccccc23)c1O | 0.709% | –
27 | CCN(CC)CCOc1ccc(-c2nc3cc(Cl)ccc3s2)cc1 | 0.0326% | –
28 | CC[N+](C)(C)Cc1ccccc1Br | 0.174% [at 18.6 µM] | –
29 | CCN(CC)CCOC(=O)c1cccnc1 | -0.0829% | –
30 | COc1ccc(C[C@H](C)NC[C@@H](O)c2ccc(O)c(NC=O)c2)cc1 | 0.112% | –
31 | S=C1SCN(Cc2ccccc2)CN1Cc1ccccc1 | 0.0364% | –
32 | OCC(O)CO | – | inactive
33 | CCC(C)(C)OC(=O)N[C@@H](Cc1c[nH]c2ccccc12)C(=O)N[C@@H](CCSC)C(=O)N[C@@H](CC(=O)O)C(=O)N[C@@H](Cc1ccccc1)C(N)=O | -0.0866% | –
34 | O=C1CCC(=O)N1CO | 0.0002% | –
35 | COC(=O)C1=C(C)NC(C)=C(C(=O)O[C@H]2CCN(Cc3ccccc3)C2)[C@H]1c1cccc([N+](=O)[O-])c1 | 0.024% | –
36 | CC(=O)Oc1c(C)cc(OCC(O)CNC(C)C)c(C)c1C (stereo not given) | -0.0085% | –
37 | CC[C@@H](C(=O)O)[C@@H]1O[C@@H]([C@@H](C)[C@H](O)[C@H](C)C(=O)[C@H](CC)[C@H]2O[C@]3(C=C[C@@H](O)[C@]4(CC[C@@](C)([C@H]5CC[C@](O)(CC)[C@H](C)O5)O4)O3)[C@H](C)C[C@@H]2C)[C@@H](C)C[C@@H]1C | -0.127% | –
38 | NCCC(=O)[N-][C@@H](Cc1cnc[nH]1)C(=O)O.[Zn] | -0.0133% | –
39 | COc1ccc(C(=O)Nc2ccccc2CCC2CCCCN2C)cc1 (stereo not given) | -0.0332% | –
40 | CN(C)CCC=C1c2ccccc2C(C)(C)c2ccccc21 | 0.0621% | –
